Measured values taken from the supplement of paper PMC11383364.
± gives the standard deviation of the averaged measurements.

Test system: SUM149
Experiment: percent difference in area under dose-response curve of relative cell number, RPMI vs HPLM; higher = drug relatively more effective in HPLM than RPMI (negative = less effective in HPLM)
Conditions: treatment time: 72 h; dose range: 10-point, 1 nM to 20 µM; media compared: RPMI vs HPLM

Structure (SMILES)	percent difference in area under dose-response curve [%]
N#CCNC(=O)c1ccc(-c2ccnc(Nc3ccc(N4CCOCC4)cc3)n2)cc1	7.22
Fc1cc(-c2cccc3ncc(-c4cnn(C5CCNCC5)c4)nc23)cc(F)c1CN1CCOCC1	2.04
Cc1cnc(Nc2ccc(OCCN3CCCC3)cc2)nc1Nc1cccc(S(=O)(=O)NC(C)(C)C)c1	-10.7
CC(C)Oc1ccc(C(=O)N[C@H](CNC(=O)CN(C)C)Cc2ccc(-c3cn4cccc([C@H](C)O)c4n3)cc2)cc1Cl	-23.9
CO[C@H]1C[C@@H]2CC[C@@H](C)[C@@](O)(O2)C(=O)C(=O)N2CCCC[C@H]2C(=O)O[C@H]([C@H](C)C[C@@H]2CC[C@@H](OP(C)(C)=O)[C@H](OC)C2)CC(=O)[C@H](C)/C=C(\C)[C@@H](O)[C@@H](OC)C(=O)[C@H](C)C[C@H](C)/C=C/C=C/C=C/1C [Deforolimus]	2.18
Cc1cccc(CC(=O)N2CCc3c2ccc(-c2cn(C)c4ncnc(N)c24)c3F)n1	-5.2
N#CC[C@H](C1CCCC1)n1cc(-c2ncnc3[nH]ccc23)cn1 [SRuxolitinib]	-0.914
COc1ccccc1-c1cc(Nc2cccc(CS(N)(=O)=O)c2)ncn1	-3.21
CCCCCCNC(=O)n1cc(F)c(=O)[nH]c1=O [Carmofur]	-3.39
O=C(c1cc(Cc2n[nH]c(=O)c3ccccc23)ccc1F)N1CCN(C(=O)C2CC2)CC1 [Olaparib]	-24.4 ± 6.6
O=C(Nc1ccc(OC(F)(F)F)cc1)c1sccc1NCc1ccnc2ccccc12	6.56
CN(C)/N=N/c1[nH]cnc1C(N)=O [Dacarbazine]	-9.4
CNC(=O)c1cc(COc2nnc(Nc3ccc(Cl)cc3)c3ccoc23)ccn1 [Telatinib]	2.16
O=C(Nc1ccccc1-c1cn2c(CN3CCNCC3)csc2n1)c1cnc2ccccc2n1	-8.03
c1cc(-c2cnn3cc(-c4ccc(OCCN5CCCCC5)cc4)cnc23)ccn1 [Dorsomorphin]	-2.35
OCCN(CCO)c1nc(N2CCCCC2)c2nc(N(CCO)CCO)nc(N3CCCCC3)c2n1 [Dipyridamole]	2.66
O=C(O)c1ccc2cc(-c3ccc(O)c(C45CC6CC(CC(C6)C4)C5)c3)ccc2c1	-15

Structure (SMILES)	percent difference in area under dose-response curve [%]
O=C(/C=C/c1ccc2ccccc2n1)c1ccncc1	7.96
CC(=O)c1c(C)c2cnc(Nc3ccc(N4CCNCC4)cn3)nc2n(C2CCCC2)c1=O	-11.4
Cc1ccc(NC(=O)c2cccc(C(C)(C)C#N)c2)cc1Nc1ccc2ncn(C)c(=O)c2c1	-22.2
CC(C)(C)C(=O)Nc1ccc2c(c1)C(=O)C(=O)c1ccccc1-2	2.11
COc1cc(Nc2c(C#N)cnc3cc(OCCCN4CCN(C)CC4)c(OC)cc23)c(Cl)cc1Cl [Bosutinib]	7.19
CC(=O)O[C@H]1C(=O)[C@@]2(C)[C@H]([C@H](OC(=O)c3ccccc3)[C@]3(O)C[C@H](OC(=O)[C@H](O)[C@@H](NC(=O)c4ccccc4)c4ccccc4)C(C)=C1C3(C)C)[C@]1(OC(C)=O)CO[C@@H]1C[C@@H]2O [Paclitaxel]	-45.1
NC(=O)Nc1sc(-c2ccc(F)cc2)cc1C(N)=O	6.37
CC(C)C[C@H](NC(=O)CNC(=O)c1cc(Cl)ccc1Cl)B1OC(=O)C(CC(=O)O)(CC(=O)O)O1	-1.48
CN(NC(=O)CC(=O)NN(C)C(=S)c1ccccc1)C(=S)c1ccccc1 [Elesclomol]	-21.3 ± 1.7
Cn1cc(-c2ccc3c(c2)CCN3C(=O)Cc2cccc(C(F)(F)F)c2)c2c(N)ncnc21	4.03
CN1CCN(c2nc(C3=C(c4c[nH]c5ccccc45)C(=O)NC3=O)c3ccccc3n2)CC1 [Sotrastaurin]	9.13
COc1cccc2c1C(=O)c1c(O)c3c(c(O)c1C2=O)C[C@@](O)(C(C)=O)C[C@@H]3O[C@H]1C[C@H](N)[C@H](O)[C@H](C)O1 [Daunorubicin_HCl]	-26.8
Cc1ccc(Nc2nccc(N(C)c3ccc4c(C)n(C)nc4c3)n2)cc1S(N)(=O)=O [Pazopanib]	5.29
O=C(O)C(=O)O.[NH-][C@@H]1CCCC[C@H]1[NH-].[Pt+2] [Oxaliplatin]	-2.44
CCOC(=O)c1[nH]c2cc(Cl)ccc2c1C(C(=O)NC(C)(C)C)N(C=O)Cc1ccc(Cl)cc1 (centres undefined)	0.502
CNC(=O)c1ccccc1Sc1ccc2c(/C=C/c3ccccn3)n[nH]c2c1 [Axitinib]	-0.398
C[C@H]1O[C@@H](O[C@H]2[C@@H](O)C[C@H](O[C@H]3[C@@H](O)C[C@H](O[C@H]4CC[C@@]5(C)[C@H](CC[C@@H]6[C@@H]5CC[C@]5(C)[C@@H](C7=CC(=O)OC7)CC[C@]65O)C4)O[C@@H]3C)O[C@@H]2C)C[C@H](O)[C@@H]1O [Digitoxin]	-8.01
